The values that follow come from PubChem BioAssay (NCATS).

A short description of assay [1]: HTS Assay for Allosteric Antagonists of the Human D2 Dopamine Receptor: Hit Validation in HTRF (AID 624455). Note: potency is the fitted concentration of half-maximal effect.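 Note: stable D1 dopamine receptor cell line scored for blocking the D1 response.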 Put shortly: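 Hits were examined in an HTRF assay using cells stably expressing the D1 dopamine receptor, scoring inhibition of the D1-mediated response. The preceding primary screen tracked calcium flux after an EC80 dopamine addition in force-coupled, inducible Hek293 Trex D2 cells.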

The nature of assay [2]: qHTS Assay for Identification of Small Molecule Antagonists for NFkB Signaling Pathway. (AID 624479; calls by dose curve;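 note: pathway stimulated with TNF alpha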; note: potency is the fitted concentration of half-maximal effect).
The nature of assay [3]: Cytotoxicity counterscreen for NFkB agonists and antagonists (AID 624476).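 Note: cells exposed to compound for 48 hours.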 Note: potency is the fitted concentration of half-maximal effect. On the technique in general: A counterscreen serves to expose hits that act by an unwanted route or on another target.
A short description of assay [4]: qHTS Assay for Identification of Small Molecule Agonists for NFkB Signaling Pathway. (AID 624478). Note: 0% is about no effect. The gist of the method: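 NFkB-bla ME-180 cells (beta-lactamase reporter under NFkB response element) were plated overnight, treated with compound plus TNF alpha at 10 pM final (its EC50) for 5 hrs at 37 C, then loaded with LiveBLAzer substrate for 2 hrs.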
Background: Quantitative high-throughput screening tests each substance at several concentrations.

Assay [5] in a line: Cell Proliferation Assay against the TMD8 Cell Line (AID 651645).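 Note: cells exposed to compound for 48 h before reading.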 The note with it: TMD8 DLBCL cell line proliferation/viability; at 46.1 µM (top of the series) unless noted. The gist of the method:
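TMD8 cells, 500/well in RPMI with 5% FBS, dosed immediately and grown 48 h at 37 C, 5% CO2. CellTiter-Glo luminescence normalised to DMSO 100% and 9.2 uM bortezomib (final) 0%.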

The nature of assay [6]: Cell Proliferation Assay against the HBL1 Cell Line (AID 651646).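 Note: cells exposed to compound for 48 h before reading.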 To be noted: HBL1 DLBCL cells; at 46.1 µM (top of the series) unless noted. Put shortly: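 500 log-phase HBL1 cells per well in phenol red-free RPMI with 5% FBS were treated with compounds for 48 h at 37 °C, 5% CO2. Viability was read by CellTiter-Glo luminescence, normalized to DMSO (100%) and 9.2 uM bortezomib final (0%).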

For assay [7], the target named is Tyrosine-protein kinase Yes (Homo sapiens) (UniProt P07947). The assay can be described thus: qHTS for small molecule inhibitors of Yes1 kinase: Primary Screen (AID 686947). Note: nearly all actives have a fitted effect of over 60% in size. Note: potency is the fitted concentration of half-maximal effect. The gist of the method: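 ADP-Glo luminescence readout; final 4 nM Yes1, 0.1 mM ATP, 0.3 mg/mL poly(E4Y), Tris pH 7.5, MgCl2, DTT, Brij-35. 20 min compound preincubation, 60 min reaction at RT. Normalized to DMSO wells with and without enzyme.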
Tyrosine-protein kinase Yes (Homo sapiens), sequence (P07947 whole entry, looked up): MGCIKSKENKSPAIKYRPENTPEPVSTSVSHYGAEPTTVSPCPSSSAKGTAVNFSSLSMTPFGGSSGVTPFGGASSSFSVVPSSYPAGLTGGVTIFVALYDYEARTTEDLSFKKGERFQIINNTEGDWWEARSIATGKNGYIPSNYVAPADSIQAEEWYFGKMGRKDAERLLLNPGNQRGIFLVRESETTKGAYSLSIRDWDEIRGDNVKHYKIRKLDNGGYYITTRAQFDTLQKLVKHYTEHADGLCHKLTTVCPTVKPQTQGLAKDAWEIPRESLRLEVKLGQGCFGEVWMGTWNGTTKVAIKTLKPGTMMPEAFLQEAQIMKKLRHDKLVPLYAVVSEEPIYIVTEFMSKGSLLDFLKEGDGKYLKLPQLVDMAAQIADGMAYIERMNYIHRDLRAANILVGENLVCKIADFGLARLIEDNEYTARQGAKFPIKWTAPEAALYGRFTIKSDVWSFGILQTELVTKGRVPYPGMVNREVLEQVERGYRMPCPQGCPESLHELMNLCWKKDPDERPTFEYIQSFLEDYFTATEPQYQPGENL

Assay [8] in a line: qHTS for small molecule inhibitors of Yes1 kinase: Counter Assay (AID 686950).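 Note: no kinase present so only ADP-Glo detection of a fixed ADP amount is tested; luminescence from ADP-Glo reporting ADP in a fixed ATP and ADP mixture; 0% = DMSO wells with ATP plus ADP and -100% = ATP-only wells without ADP.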 Put shortly:
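Enzyme-free ADP-Glo interference check: compounds were preincubated 20 min in buffer, then an ATP/ADP mix (0.08 mM ATP, 0.02 mM ADP final) was added for 60 min at room temperature before two-step ADP-Glo luminescence detection.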

Assay [9] is described as follows: Cell Proliferation Assay against the TMD8 Cell Line (Caspase readout at 16 hrs) (AID 651712). Note: potency is the fitted concentration of half-maximal effect. Put shortly: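 TMD8 cells (500/well) in phenol-red-free RPMI with glutamine, 5% FBS, were exposed to compounds for 16 h at 37 °C. Caspase 3/7 activation was read by Caspase-Glo luminescence; percent activity normalised to DMSO (0%) and 9.2 uM bortezomib final (100%).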

Assay [10] is described as follows: Cell Proliferation Assay against the TMD8 Cell Line (Caspase readout at 8 hrs) (AID 651713). Note: potency is the fitted concentration of half-maximal effect. The gist of the method: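 TMD8 cells (500/well) in phenol red-free RPMI with 5% FBS were treated with compounds for 8 h at 37C, 5% CO2. Caspase-Glo 3/7 luminescence was read after 15 min at room temperature and normalised to DMSO (0%) and 9.2 uM bortezomib (100%).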
Assay [11] is described as follows: qHTS assay for small molecule activators of the p53 signaling pathway (AID 651743; active = well fitted activation curve with a large enough effect in the signal ratio, not every such curve was filed as active; the % refers to the signal ratio; note: % of control where 0% means no effect). The note with it: HCT-116 p53RE-bla, beta-lactamase FRET ratio, 16 h; activation: stronger effect = higher value. The gist of the method:
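p53RE-bla HCT-116 cells with a stably integrated beta-lactamase reporter under p53 response elements were plated, rested 5 hours at 37 C/5% CO2, then exposed to compounds in DMSO for 16 hours at 37 C. LiveBLAzer B/G FRET substrate was read after 2 hours at room temperature.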

A short description of assay [12]: qHTS assay for small molecule activators of the nuclear factor-kappa B (NF-kB) signaling pathway (AID 651749; active = well fitted activation curve with a large enough effect in the signal ratio; the % refers to the signal ratio; note: % of control where 0% means no effect). To be noted: NF-kB-bla ME-180 cells, beta-lactamase FRET ratio, 16 h; stronger effect = higher value. Put shortly: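 ME-180 cells stably carrying a beta-lactamase reporter under an NF-kB response element were exposed to compound or DMSO vehicle for 16 hr at 37C, 5% CO2. Pathway activation was read by FRET, since reporter expression disrupts FRET.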

The nature of assay [13]: qHTS assay for environmental chemicals that activate the Aryl hydrocarbon Receptor (AhR) signaling pathway (AID 651777). Note: % of control where 0% means no effect; nearly all actives have a fitted effect of over 15% in size. The note with it: 1A2-DRE human hepatoma cells, luciferase, 24 h; activation: stronger effect = higher value. Put shortly:
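Luminescence read-out: One-Glo added for 30 min at RT after 24 hr compound treatment (37 C, 5% CO2) of human hepatoma cells expressing a DRE/CYP1A2 promoter–luciferase reporter; increased signal indicates AhR activation.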

Assay [14] has as its target Peroxisome proliferator-activated receptor alpha (Homo sapiens) (UniProt Q07869). The assay can be described thus: qHTS assay for small molecule agonists of the peroxisome proliferator-activated receptor alpha (PPARalpha) signaling pathway (AID 651778). Note: % of control where 0% means no effect. The note with it: PathHunter PPARalpha complementation, chemiluminescence, 6 h; max response: stronger effect = higher value. Put shortly:
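Cells plated at 2,000/well and held overnight at 37 C, 5% CO2, then compound added by pin tool for 6 hr; after PathHunter detection reagent and 60 min at room temperature, chemiluminescence from enzyme complementation was read.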

Results filed as inconclusive are left out. Activity calls are given as the source filed them. Unless noted, calls come from the whole dose curve; as a rule, active = well fitted curve in the direction sought with a large enough effect; inconclusive = small, poorly fitted or top-dose-only effect, or another doubt; inactive = no such curve, though single readings can be large; an effect the other way counts as inactive or inconclusive.

Peroxisome proliferator-activated receptor alpha (Homo sapiens), sequence (Q07869 whole entry, looked up): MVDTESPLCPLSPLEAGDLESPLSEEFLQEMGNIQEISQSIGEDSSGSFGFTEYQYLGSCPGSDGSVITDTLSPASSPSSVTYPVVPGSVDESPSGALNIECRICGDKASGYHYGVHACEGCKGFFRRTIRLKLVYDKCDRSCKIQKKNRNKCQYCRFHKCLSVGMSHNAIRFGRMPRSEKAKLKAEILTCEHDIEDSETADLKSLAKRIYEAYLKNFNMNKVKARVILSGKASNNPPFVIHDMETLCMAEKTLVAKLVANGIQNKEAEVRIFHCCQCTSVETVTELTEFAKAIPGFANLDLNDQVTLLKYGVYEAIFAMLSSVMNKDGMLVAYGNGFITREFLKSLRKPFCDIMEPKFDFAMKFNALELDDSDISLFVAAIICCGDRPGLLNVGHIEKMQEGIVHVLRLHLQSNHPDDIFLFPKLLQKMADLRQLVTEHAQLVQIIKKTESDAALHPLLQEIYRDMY

For `Cc1c(C(=O)c2cccc3ccccc23)c2cccc3c2n1[C@H](CN1CCOCC1)CO3`, the Potency entry in assay [1] was “inactive”.

Turning to `CC[C@H](CO)Nc1nc(NCc2ccccc2)c2ncn(C(C)C)c2n1`, the Potency in assay [2] is 11.9 µM (active).

`Cc1ccccc1-n1c(Cn2cnc3c(N)ncnc32)nc2cccc(C)c2c1=O`: the Potency in assay [3] was 13.2 µM (active). For the same molecule, the call in [4] and in assay [8] was inactive. Moreover, the Potency result in assay [2] and in assay [7] was “inactive” in each case. The viability (% of control) in assay [5] was determined as 15.8%. In addition, in [6], the viability, percent of control was 62.6%.

Consider `C=CCON=C(C[C@H]1O[C@@H]2O[C@]3(C)CC[C@@H]4[C@H](C)CC[C@@H]([C@H]1C)[C@@]24OO3)[C@H]1O[C@@H]2O[C@]3(C)CC[C@H]4[C@H](C)CC[C@@H]([C@@H]1C)[C@@]24OO3`, for which the outcome in assay [4] and in assay [8] was inactive. The Potency was 16.8 µM (active) in assay [2], 0.0833 µM (active) in assay [9] and 6.88 µM (active) in assay [7]. Moreover, the viability (% of control) in assay [5] stood at 10.2%. In addition, in [6], the viability, percent of control was determined as 30.4%. The Potency entry in assay [10] is “inactive”.

For the molecule `Cc1cnc(Nc2ccc(F)cc2Cl)nc1-c1c[nH]c(C(=O)N[C@H](CO)c2cccc(Cl)c2)c1`, the Potency in assay [3] is 26.4 µM (active); in assay [2] it was 16.8 µM (active).

Turning to `CC(C)NC(C)Cc1ccc(I)cc1` (centres undefined), the Potency entry in assay [1] is “inactive”.

Consider `O=C(Cc1ccc(Cl)c(Cl)c1)N1CCCCC1CN1CCCC1` (centres undefined), for which, in assay [1], the Potency entry was “inactive”.

Take `CN[C@@H]1C[C@@H](c2ccc(Cl)c(Cl)c2)c2ccccc21`: in [1], the Potency result was “inactive”.

On to `O=C(Oc1ccc([N+](=O)[O-])cc1)N1CCC(C(O)(c2ccc3c(c2)OCO3)c2ccc3c(c2)OCO3)CC1`, for which the Potency result in [3], in [2] and in assay [10] was “inactive” each time. In addition, the outcome in assay [4] and in [8] was inactive. For the same molecule, the viability (% of control) in [5] stood at 68.8%. Further, the viability, percent of control in assay [6] amounted to 72%. For the same molecule, the Potency in assay [7] was 2.44 µM (active).

In the case of `CC[C@@H](C(=O)O)C1CC[C@H](C)C([C@@H](C)[C@H](O)[C@H](C)C(=O)[C@H](CC)C2O[C@]3(C=C[C@@H](O)[C@]4(CC[C@@](C)(C5CC[C@](O)(CC)[C@H](C)O5)O4)O3)[C@H](C)C[C@@H]2C)O1` (some centres undefined), the figures for the Potency in assay [3] and in assay [2] were 8.33 µM (active) and 11.9 µM (active), respectively.

Consider `COc1cc(C(O)CN)ccc1O` (centres undefined), for which the Potency result in assay [1] was “inactive”.

As to `Cc1nccc2c1[nH]c1ccccc12`, the Potency result in assay [1] was “inactive”.

Take `c1ccc(C2(c3ccccc3)CC2C2=NCCN2)cc1` (centres undefined): the Potency entry in assay [1] is “inactive”.

Regarding `Clc1cnc(Oc2ccc(Oc3ncc(Cl)cc3Cl)cc2)c(Cl)c1`, the Potency result in assay [1] is “inactive”. The activation in assay [11] is -0.174% (inactive); in assay [12], 0.531% (inactive); in assay [13], 0.838% (inactive). Moreover, the max response in assay [14] was 2.8% (inactive).

On to `CC(=O)Nc1ccc(OC[C@](C)(O)C(=O)Nc2ccc([N+](=O)[O-])c(C(F)(F)F)c2)cc1`, for which the Potency entry in assay [3], in assay [2], in assay [9], in assay [10] and in [7] was “inactive” in each case. The molecule was classed as inactive in assay [4] and in assay [8]. Also, the viability (% of control) in assay [5] was 86.6%. In assay [6], the viability, percent of control came to 96.7%.

As for `Cc1c(C(=O)Nc2cccc(C(F)(F)F)c2)cc(-c2ccccc2)n1CCCN1CCOCC1`, the Potency result in [3] and in assay [7] was “inactive” each time. The call in [4] and in assay [8] was inactive. The viability (% of control) in assay [5] turned out to be 3.39%. Further, the viability, percent of control in assay [6] was determined as 18.7%.

Turning to `Cc1nc(-c2ccc(-c3ccc(C(=O)N4CCc5cc6c(cc54)C4(CCN(C)CC4)CO6)cc3)c(C)c2)no1`, in [3], the Potency entry was “inactive”. Besides, the result in [4] and in [8] was inactive. In [5], the viability (% of control) amounted to 2.26%. Also, in [6], the viability, percent of control is 1.18%.

In the case of `NC(CP(=O)(O)O)C(=O)O` (centres undefined), the Potency entry in assay [1] is “inactive”.

For `C[C@]12N[C@H](Cc3ccccc31)c1ccccc12`, the Potency result in assay [1] is “inactive”.

Regarding `COc1ccc2c(c[n+](C)c3c4cc5c(cc4ccc23)OCO5)c1OC`, the Potency result in assay [1] and in assay [7] was “inactive” throughout. For the same molecule, the figures for the Potency in assay [3] and in assay [10] were 23.5 µM (active) and 2.96 µM (active), respectively. In addition, the viability (% of control) in assay [5] came to 3.33%. Moreover, the viability, percent of control in assay [6] was 4.88%. For the same molecule, the result in assay [8] was inactive.

Regarding `CNCCc1ccc(O)c(O)c1`, the Potency in assay [1] is 0.13 µM (active).

As for `CC(C)(C)c1[nH]cnc1C=c1[nH]c(=O)c(=Cc2ccccc2)[nH]c1=O`, the Potency is 18.7 µM (active) in [3], 16.8 µM (active) in assay [2], 0.0235 µM (active) in [9] and 0.059 µM (active) in assay [10].

Take `O=C(O)CC[N+](=O)[O-]`: the Potency result in [1] is “inactive”.

Take `CO[C@H]1C=CC=C(C)C(=O)NC2=CC(=O)C(NCCN(C)C)=C(C[C@@H](C)C[C@H](OC)[C@@H](O)[C@@H](C)C=C(C)[C@@H]1OC(N)=O)C2=O`: the values for the Potency in assay [3] and in [2] were 20.9 µM (active) and 0.0008 µM (active), respectively.

With `C[C@@]12O[C@@H](C[C@]1(O)CO)n1c3ccccc3c3c4c(c5c6ccccc6n2c5c31)CNC4=O`, the Potency in assay [2] is 1.49 µM (active).

For `Cn1cnc(CCN)c1`, the Potency entry in [1] is “inactive”.

On to `CC1=NN=C(c2ccc(N)cc2)c2cc3c(cc2C1)OCO3`, for which the Potency entry in assay [1] is “inactive”.

In the case of `CC1CC(C)C(=O)C(C(O)CC2CC(=O)NC(=O)C2)C1` (centres undefined), the Potency result in assay [3] and in [7] was “inactive” in each case. Also, the molecule was classed as inactive in assay [4] and in assay [8]. For the same molecule, the Potency is 1.09 µM (active) in assay [2], 1.91 µM (active) in assay [9] and 17.1 µM (active) in assay [10]. Besides, the viability (% of control) in assay [5] was found to be 1.51% [at 92.2 µM]. Further, in assay [6], the viability, percent of control turned out to be 43.6% [at 92.2 µM].

With `NCCc1c[nH]c2ccc(O)cc12`, the Potency entry in [1] was “inactive”.

Regarding `CC(C)[C@]12O[C@H]1[C@@H]1O[C@]13[C@]1(O[C@H]1C[C@H]1C4=C(CC[C@@]13C)C(=O)OC4)[C@@H]2O`, the Potency is 0.0332 µM (active) in [3], 0.0335 µM (active) in [2], 0.0132 µM (active) in assay [9] and 0.132 µM (active) in assay [10]. The outcome in assay [4] and in assay [8] was inactive. Besides, in [5], the viability (% of control) is 3.13%. For the same molecule, the viability, percent of control in assay [6] was found to be 35%. The Potency result in [7] is “inactive”.
